Test results published in PubChem BioAssay (EPA / NIEHS).
Results filed as inconclusive are left out. Calls of active or inactive are those of the source. The calls were made as follows: active = hit-call score of the fitted dose curve at least 0.9, where 1 is the maximum; inconclusive = response in the unintended direction; inactive = score below 0.9.

target: human Serotonin, 5-Hydroxytryptamine Receptor 2A (5HT2A), HTR2A (gene 3356) (UniProt P28223); experiment: NVS_GPCR_h5HT2A: NovaScreen (NVS) G Protein-Coupled Receptor Assay for human Serotonin, 5-Hydroxytryptamine Receptor 2A (5HT2A) (AID 2283249)
Sequence (P28223 whole entry, looked up): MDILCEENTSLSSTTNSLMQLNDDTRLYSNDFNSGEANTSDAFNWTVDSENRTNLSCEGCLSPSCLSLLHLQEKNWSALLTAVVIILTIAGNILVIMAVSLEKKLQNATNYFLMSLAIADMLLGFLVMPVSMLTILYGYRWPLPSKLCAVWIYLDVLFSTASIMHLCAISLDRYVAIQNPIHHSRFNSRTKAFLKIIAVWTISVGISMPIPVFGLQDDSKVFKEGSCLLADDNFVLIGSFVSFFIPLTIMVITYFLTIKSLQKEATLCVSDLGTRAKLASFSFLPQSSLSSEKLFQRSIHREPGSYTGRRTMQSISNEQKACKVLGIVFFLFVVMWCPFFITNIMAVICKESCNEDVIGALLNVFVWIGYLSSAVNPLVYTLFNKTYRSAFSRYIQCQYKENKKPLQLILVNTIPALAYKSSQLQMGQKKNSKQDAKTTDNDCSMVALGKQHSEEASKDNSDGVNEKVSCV
Experimental: NVS_GPCR_h5HT2A is a biochemical, single-readout assay that uses extracted gene-proteins from Human cortex in a tissue-based cell-free assay. Measurements were taken 1.5 hours after chemical dosing in a 48-well plate.NVS_GPCR_h5HT2A is one of one assay component(s) measured or calculated from the NVS_GPCR_h5HT2A assay. It is designed to make measurements of radioligand binding, a form of binding reporter, as detected with scintillation counting signals by Filter-based radiodetection technology.Data from the assay component NVS_GPCR_h5HT2A was analyzed into 1 assay endpoint. This assay endpoint, NVS_GPCR_h5HT2A, was analyzed in the positive analysis fitting direction relative to DMSO as the negative control and baseline of activity. Using a type of binding reporter, loss-of-signal activity can be used to understand changes in the binding as they relate to the gene HTR2A. Furthermore, this assay endpoint can be referred to as a primary readout, because the performed assay has only produced 1 assay endpoint. To generalize the intended target to other relatable targets, this assay endpoint is annotated to the gpcr intended target family, where the subfamily is rhodopsin-like receptor.
Binding assays used specific radioligands (tritiated, iodinated) with non-radioactive competitive displacement ligands in agonist or antagonist protocols (as indicated) and various reference compounds and inhibitors to titrate specific binding to receptors and transporters. Most enzyme assays (CYPs, kinases, phosphatases, proteases, HDACs) used recombinant protein and specific substrates (fluorescence mostly, some colorimetric and radioactive) and inhibitors, followed by a biochemical separation of substrate and product. All assays for the biochemical HTS were initially run in duplicate at a single concentration (10 uM for CYP450 assays and 25 uM for all others). […] Each assay was run with positive and negative controls, and concurrent controls on every plate. The follow-up (secondary) screen tested active chemical-pairs in concentration series, as well as a few additional assays not tested in the primary screen, some selected negative inactives, and several cases re-run in the concentration series for confirmatory purposes.

Structure (SMILES) | outcome | AC50
CCC(C)N(C)C(=O)c1cc2ccccc2c(-c2ccccc2Cl)n1 (stereo not given) | inactive | –
CSc1ccc(Oc2ccc(S(N)(=O)=O)cc2CN(C)C)cc1C | – | 13.4 µM (active)
CC(=O)O | inactive | –
CN(C)C(=O)NC1(c2ccccc2)CCN(CC[C@@]2(c3ccc(F)c(F)c3)CN(C(=O)c3ccccc3)CCO2)CC1 | – | 13.1 µM (active)
Cc1occc(=O)c1O | inactive | –
CC(N)=O | inactive | –
CN(C)C(=O)NC1(c2ccccc2)CCN(CCC[C@]2(c3ccc(Cl)c(Cl)c3)CCCN(C(=O)c3ccccc3)C2)CC1 | inactive | –
O=C(N[C@@H](c1ccccc1)[C@@H]1CCCCN1)c1cccc(C(F)(F)F)c1Cl | – | 25 µM (active)
C=CCc1ccc(OC)c(OC)c1 | inactive | –
CC(C)(O)c1ccc(CNC(=O)c2cccnc2Oc2ccc(F)cc2)cc1 | inactive | –
